Experimental data: PubChem BioAssay (NCI)
Compounds without any hit were thinned out: in the full panel of roughly 79,000, 15% have a hit. The source made the active and inactive calls. No stated cut-off is given here; in the data, active means growth inhibition above about 70%; inactive means the rest. Residues, ends and D or L forms follow the SMILES beside them. *: point of attachment. Fmoc = O=C(OCC1c2ccccc2-c2ccccc21)*; Boc = CC(C)(C)OC(=O)*

experiment: NCI Yeast Anticancer Drug Screen. Data for the rad50 strain (AID 155);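 further: 0% = growth of vehicle-only cultures of the same strain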; details: S. cerevisiae rad50 strain growth inhibition; at 50.0 µM; hits give high values
Procedure, shortened: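 Growth of the mutant yeast was measured after compound exposure and referenced to vehicle-treated cultures.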

Row | Structure (SMILES) | growth inhibition
1 | CC(C)C(=O)CC(Sc1ccc(N)cc1)c1ccccc1 (configuration not stated) | 55.6% (inactive)
2 | CC(C)OP(=O)(OC(C)C)/C(Cl)=N/Nc1ccc([N+](=O)[O-])cc1 | 88.7% (active)
3 | O=[N+]([O-])c1cc(Cl)ccc1S(=O)(=O)c1ccc(Cl)cc1[N+](=O)[O-] | 76.8% (active)
4 | CCCCCCNCCCNc1c2cc(OC)ccc2nc2cccc([N+](=O)[O-])c12 | 94.6% (active)
5 | N#CCC(=O)N/N=C(\c1ccccc1)C(c1ccccc1)C1(O)C(=O)Nc2c(Cl)ccc(Cl)c21 (configuration not stated) | 43.8% (inactive)
6 | CN(C)CCNCCCNc1c2ccccc2nc2cccc([N+](=O)[O-])c12 | 80.8% (active)
7 | CCC[CH2][Ge]([CH2]CCC)([CH2]CCC)[O]C(=O)C(O)c1ccccc1 (configuration not stated) | 90.2% (active)
8 | COc1ccc(-c2cc(-c3cc(C)cc(Cl)c3O)nc3[nH]c(=S)[nH]c(=S)c23)cc1 | 75.1% (active)
9 | O=[N+]([O-])c1ccc(/C=C\c2ccc3c(c2)OCO3)c([N+](=O)[O-])c1 | 85.2% (active)
10 | O=C1c2ccccc2N2OC3(N4CCCC4)CCCCC3C12c1ccccc1 (configuration not stated) | 84.6% (active)
11 | CC(C)OC(=O)NNc1cc(Cl)ccc1Cl | 38% (inactive)
12 | Cc1oc2ccccc2c(=O)c1Cn1nnc2ccccc21 | 4.55% (inactive)
13 | CC1(C)OC(=O)C(=Cc2ccc([N+](=O)[O-])s2)C(=O)O1 | 68.6% (inactive)
14 | CCN(CC)CCCNc1ccc([N+](=O)[O-])c2nc3ccc(OC)cc3c(NCCCN(CC)CC)c12 | 66.5% (inactive)
15 | COc1cccc(/C=C2\S/C(=N/Nc3nc(-c4ccc([N+](=O)[O-])cc4)cs3)NC2=O)c1O | 97% (active)
16 | OC(Cc1cccc2ccccc12)CN1CCC(c2ccccc2)CC1 (configuration not stated) | 86.7% (active)
17 | C1=CCN([B-](c2ccccc2)[C+]2CCCCC2)C=C1 | 98.9% (active)
18 | O=[N+]([O-])c1cc[n+]([O-])c(Cl)c1 | 99.5% (active)

Row | Structure (SMILES) | growth inhibition
19 | CCCNC(=O)OCc1c(COC(=O)NCCC)c(-c2ccc(Cl)c(Cl)c2)n2c1CCC2 | 61.9% (inactive)
20 | CC1(C)CC(=O)C(C(=O)Nc2cccs2)=C(O)C1 | 88.8% (active)
21 | O=C(NO)c1coc2ccccc2c1=O | 31.1% (inactive)
22 | COc1ccc(C(C)c2cc3c(cc2OCC(C)=O)OCO3)cc1 (configuration not stated) | -11.3% (inactive)
23 | CCS(=O)(=O)Nc1ccc(Nc2c3ccccc3nc3ccccc23)c(OC)c1 | 24.7% (inactive)
24 | O=S(=O)(c1ccccc1)N1CN2CN(C1)CN(S(=O)(=O)c1ccccc1)C2 | -11.5% (inactive)
25 | CC1=NN(C(=O)c2ccccc2O)C(=O)/C1=C/c1ccco1 | 87.5% (active)
26 | O=C1C=C(Br)C(=O)c2ccccc21 | 99.2% (active)
27 | C[N+](C)([O-])CCCNc1c2ccccc2nc2cccc([N+](=O)[O-])c12 | 86.8% (active)
28 | Cc1cccc2c(NCCCN(C)C)c3c([N+](=O)[O-])ccc(C)c3nc12 | 97.8% (active)
29 | OC1(c2ccccc2)C2CC=CC2C1(c1ccccc1)c1ccccc1 (configuration not stated) | 12.1% (inactive)
30 | C[n+]1c(-c2ccc(/C=N/NC(=O)c3ccc(C(=O)N/N=C/c4ccc(-c5cn6ccccc6[n+]5C)cc4)cc3)cc2)cn2ccccc21 | 81.2% (active)
31 | CCN(CC)CCC(=O)Nc1ccc2sc3ccccc3c(=O)c2n1 | 70% (inactive)
32 | O=[N+]([O-])c1ccc2nc(=S)[nH]n2c1 | 58.6% (inactive)
33 | O=C(c1ccccc1)[C@H]1Nc2ccc(Cl)cc2[C@H]2OCCC[C@@H]12 | 67.2% (inactive)
34 | COc1cc([N+](=O)[O-])c2ncccc2c1Br | 32.9% (inactive)
35 | O=S(=O)(c1cccc(C(F)(F)F)c1)N1c2ccccc2-n2cccc2C1c1cccnc1 (configuration not stated) | 90.5% (active)
36 | CC(C)(C)OC(=O)NCCCCC(NC(=O)C(Cc1c[nH]c2ccccc12)NC(=O)OCC1c2ccccc2-c2ccccc21)C(=O)O (configuration not stated) (Fmoc-Trp-Lys(Boc)-OH; configuration not given here) | 15.4% (inactive)

same assay, conditions: S. cerevisiae rad50 strain growth inhibition; at 100.0 µM; hits give high values

Row | Structure (SMILES) | growth inhibition
37 | CC(C)C(=O)CC(Sc1ccc(N)cc1)c1ccccc1 (configuration not stated) | 42% (inactive)
38 | CC(C)OP(=O)(OC(C)C)/C(Cl)=N/Nc1ccc([N+](=O)[O-])cc1 | 94% (active)
39 | O=[N+]([O-])c1cc(Cl)ccc1S(=O)(=O)c1ccc(Cl)cc1[N+](=O)[O-] | 81% (active)
40 | CCCCCCNCCCNc1c2cc(OC)ccc2nc2cccc([N+](=O)[O-])c12 | 96% (active)
41 | N#CCC(=O)N/N=C(\c1ccccc1)C(c1ccccc1)C1(O)C(=O)Nc2c(Cl)ccc(Cl)c21 (configuration not stated) | 25% (inactive)
42 | CN(C)CCNCCCNc1c2ccccc2nc2cccc([N+](=O)[O-])c12 | 94% (active)
43 | CCC[CH2][Ge]([CH2]CCC)([CH2]CCC)[O]C(=O)C(O)c1ccccc1 (configuration not stated) | 97% (active)
44 | COc1ccc(-c2cc(-c3cc(C)cc(Cl)c3O)nc3[nH]c(=S)[nH]c(=S)c23)cc1 | 57% (inactive)
45 | O=[N+]([O-])c1ccc(/C=C\c2ccc3c(c2)OCO3)c([N+](=O)[O-])c1 | 85% (active)
46 | O=C1c2ccccc2N2OC3(N4CCCC4)CCCCC3C12c1ccccc1 (configuration not stated) | 97% (active)
47 | CC(C)OC(=O)NNc1cc(Cl)ccc1Cl | 87% (active)
48 | Cc1oc2ccccc2c(=O)c1Cn1nnc2ccccc21 | 73% (active)
49 | CC1(C)OC(=O)C(=Cc2ccc([N+](=O)[O-])s2)C(=O)O1 | 98% (active)
50 | CCN(CC)CCCNc1ccc([N+](=O)[O-])c2nc3ccc(OC)cc3c(NCCCN(CC)CC)c12 | 9% (inactive)
51 | COc1cccc(/C=C2\S/C(=N/Nc3nc(-c4ccc([N+](=O)[O-])cc4)cs3)NC2=O)c1O | 80% (active)
52 | OC(Cc1cccc2ccccc12)CN1CCC(c2ccccc2)CC1 (configuration not stated) | 96% (active)
53 | C1=CCN([B-](c2ccccc2)[C+]2CCCCC2)C=C1 | 99% (active)
54 | O=[N+]([O-])c1cc[n+]([O-])c(Cl)c1 | 100% (active)

Row | Structure (SMILES) | growth inhibition
55 | CCCNC(=O)OCc1c(COC(=O)NCCC)c(-c2ccc(Cl)c(Cl)c2)n2c1CCC2 | 50% (inactive)
56 | CC1(C)CC(=O)C(C(=O)Nc2cccs2)=C(O)C1 | 98% (active)
57 | O=C(NO)c1coc2ccccc2c1=O | 15% (inactive)
58 | COc1ccc(C(C)c2cc3c(cc2OCC(C)=O)OCO3)cc1 (configuration not stated) | 84% (active)
59 | CCS(=O)(=O)Nc1ccc(Nc2c3ccccc3nc3ccccc23)c(OC)c1 | 92% (active)
60 | O=S(=O)(c1ccccc1)N1CN2CN(C1)CN(S(=O)(=O)c1ccccc1)C2 | -11% (inactive)
61 | CC1=NN(C(=O)c2ccccc2O)C(=O)/C1=C/c1ccco1 | 95% (active)
62 | O=C1C=C(Br)C(=O)c2ccccc21 | 99% (active)
63 | C[N+](C)([O-])CCCNc1c2ccccc2nc2cccc([N+](=O)[O-])c12 | 95% (active)
64 | Cc1cccc2c(NCCCN(C)C)c3c([N+](=O)[O-])ccc(C)c3nc12 | 96% (active)
65 | OC1(c2ccccc2)C2CC=CC2C1(c1ccccc1)c1ccccc1 (configuration not stated) | 62% (inactive)
66 | C[n+]1c(-c2ccc(/C=N/NC(=O)c3ccc(C(=O)N/N=C/c4ccc(-c5cn6ccccc6[n+]5C)cc4)cc3)cc2)cn2ccccc21 | 79% (active)
67 | CCN(CC)CCC(=O)Nc1ccc2sc3ccccc3c(=O)c2n1 | 91% (active)
68 | O=[N+]([O-])c1ccc2nc(=S)[nH]n2c1 | 98% (active)
69 | O=C(c1ccccc1)[C@H]1Nc2ccc(Cl)cc2[C@H]2OCCC[C@@H]12 | 91% (active)
70 | COc1cc([N+](=O)[O-])c2ncccc2c1Br | 20% (inactive)
71 | O=S(=O)(c1cccc(C(F)(F)F)c1)N1c2ccccc2-n2cccc2C1c1cccnc1 (configuration not stated) | 87% (active)
72 | CC(C)(C)OC(=O)NCCCCC(NC(=O)C(Cc1c[nH]c2ccccc12)NC(=O)OCC1c2ccccc2-c2ccccc21)C(=O)O (configuration not stated) (Fmoc-Trp-Lys(Boc)-OH; configuration not given here) | 56% (inactive)
